# According to the supplement of paper PMC6522484:
# ± gives the standard deviation of the averaged measurements.
# What was measured:
# [1] = test system: DLD1; assay: cell viability (CellTiter-Glo) relative to plate median (fraction of plate median); higher = more viable cells; conditions: 5 µM; treatment time 24 h; reporter: 7TFP
# Procedure, shortened: (§1)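 Values are well luminescence normalised to the plate median, from either a firefly luciferase or a CellTiterGlo readout on parallel plates. The cells, colorectal cancer lines stably transduced with lentiviral 7TFP or TCF4/Wnt firefly luciferase reporters, were treated with library compounds at a final 5 µM for 24 h. The mean of two independent replicates is listed.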
# [2] = test system: HCT116; assay: as above; conditions: 5 µM; treatment time 24 h; reporter: TCF4/Wnt
# Procedure, shortened: as §1
# [3] = test system: SW480; assay: as above; conditions: 5 µM; treatment time 24 h; reporter: 7TFP
# Procedure, shortened: as §1
# [4] = test system: DLD1; assay: TCF/Wnt firefly luciferase reporter signal relative to plate median (fraction of plate median); higher = higher Wnt reporter signal; conditions: 5 µM; treatment time 24 h; reporter: 7TFP
# Procedure, shortened: as §1
# [5] = test system: SW480; assay: as above; conditions: 5 µM; treatment time 24 h; reporter: 7TFP
# Procedure, shortened: as §1
SMILES,cell viability [1],cell viability [2],cell viability [3],TCF/Wnt firefly luciferase reporter signal [4],TCF/Wnt firefly luciferase reporter signal [5]
COC(=O)C1=CO[C@@H](O[C@@H]2O[C@H](CO)[C@@H](O)[C@H](O)[C@H]2O)[C@H]2[C@@H]1C(=O)C[C@@H]2C,1.03 ± 0.067,0.992 ± 0.083,0.982 ± 0.026,1.08 ± 0.064,1.06 ± 0.021
O=C(O)c1cc(O)c2c(c1)[C@H]([C@H]1c3cc(C(=O)O)cc(O)c3C(=O)c3c(O[C@@H]4O[C@H](CO)[C@@H](O)[C@H](O)[C@H]4O)cccc31)c1cccc(O[C@@H]3O[C@H](CO)[C@@H](O)[C@H](O)[C@H]3O)c1C2=O,0.943 ± 0.028,0.967 ± 0.12,1.01 ± 0.018,1.08 ± 0.19,1.01 ± 0.071
CN(C)[C@@H]1C(O)=C(C(N)=O)C(=O)[C@@]2(O)C(O)=C3C(=O)c4c(O)cccc4[C@@](C)(O)[C@H]3[C@H](O)[C@@H]12,1.02 ± 0.17,1.07 ± 0.071,1.01 ± 0.021,0.901 ± 0.18,1 ± 0.071
CC1(C)CC23C(=O)CCC(O)C2(C)CCC13 (stereo not given),1.05 ± 0.15,1.065 ± 0.0071,1.01 ± 0.049,0.942 ± 0.11,1.04 ± 0.074
CC1CCC2(OC1)OC1CC3C4CCC5C[C@@H](O)CCC5(C)C4=CCC3(C)C1[C@@H]2C (stereo partly drawn) [3beta-HYDROXYISOALLOSPIROST-9(11)-ENE],1.02 ± 0.021,0.997 ± 0.12,0.973 ± 0.052,1.02 ± 0.11,1.01 ± 0.016
O=C(O)c1cn(C2CC2)c2cc(N3CCNCC3)c(F)cc2c1=O,0.964 ± 0.037,0.988 ± 0.015,1.03 ± 0.021,1.05 ± 0.078,1.07 ± 0.014
CCC[C@@H]1C[C@@H](C(=O)N[C@@H]([C@H]2O[C@H](SC)[C@H](O)[C@@H](O)[C@H]2O)[C@H](C)Cl)N(C)C1,0.966 ± 0.15,1 ± 0.042,1.07 ± 0.057,0.907 ± 0.028,1.04 ± 0.028
O=C(CCCN1CC=C(n2c(=O)[nH]c3ccccc32)CC1)c1ccc(F)cc1,0.995 ± 0.0071,0.868 ± 0.025,0.994 ± 0.023,0.829 ± 0.061,0.895 ± 0.088
CCN(CC)CCNC(=O)c1cc(Br)c(N)cc1OC,1.02 ± 0.081,1.07 ± 0.028,1.02 ± 0.047,0.985 ± 0.05,1.16 ± 0.078
C=CCSCC=C,0.9785 ± 0.0078,0.967 ± 0.047,0.98 ± 0.029,0.959 ± 0.015,0.95 ± 0.05
O=C(O)[C@]1(O)C[C@@H](O)[C@@H](O)[C@H](O)C1,0.982 ± 0.04,1.05 ± 0.16,0.934 ± 0.033,1.08 ± 0.16,0.923 ± 0.17
COc1ccc(-c2coc3cc(O)ccc3c2=O)c(OC)c1O,1.01 ± 0.021,1.03 ± 0.063,0.966 ± 0.076,0.852 ± 0.047,0.975 ± 0.025
COc1cc(O)c2c(c1)C(=O)c1cc(C)cc(O)c1C2=O,0.973 ± 0.017,0.979 ± 0.016,1.01 ± 0.12,0.949 ± 0.015,1.09 ± 0.057
N=C(N)NS(=O)(=O)c1ccc(N)cc1,0.943 ± 0.044,0.892 ± 0.057,0.981 ± 0.027,0.962 ± 0.033,0.986 ± 0.048
CCCCCCCCCCCCCCCC[N+](C)(C)C,0.9465 ± 0.0021,0.907 ± 0.093,0.969 ± 0.12,0.754 ± 0.12,0.701 ± 0.093
C#CC1(O)CC[C@H]2[C@@H]3CCC4=CC(=O)CC[C@@H]4[C@H]3CC[C@@]21CC (mixture of isomers),0.925 ± 0.0014,0.875 ± 0.018,0.957 ± 0.026,1.14 ± 0.028,1.14 ± 0.035
OCCN1CCN(CCCN2c3ccccc3Sc3ccc(Cl)cc32)CC1,0.891 ± 0.027,0.917 ± 0.08,0.983 ± 0.025,1.03,0.976 ± 0.13
CC(=O)OCC(=O)[C@@]1(O)[C@H](OC(C)=O)C[C@H]2[C@@H]3CCC4=CC(=O)C=C[C@]4(C)[C@@]3(F)[C@@H](O)C[C@@]21C,1.01 ± 0.069,1.09 ± 0.057,1.03 ± 0.052,1.1 ± 0.26,0.894 ± 0.069
CC(=O)OCC(=O)[C@H]1CC[C@H]2[C@@H]3CC=C4C[C@@H](O)CC[C@]4(C)[C@H]3CC[C@]12C,1.04 ± 0.05,1.03 ± 0.057,1.04 ± 0.028,1.01 ± 0.13,0.975 ± 0.064
CC(=O)O[C@H]1C[C@@H](OC(C)=O)C(C)(C)[C@@H]2C[C@@H](OC(C)=O)[C@@]3(C)C4=CC(=O)O[C@@H](c5ccoc5)[C@]4(C)CC[C@@H]3[C@@]12C,1.01 ± 0.018,1.15 ± 0.092,1.05 ± 0.057,0.976 ± 0.011,0.997 ± 0.033
O=c1ccn([C@@H]2O[C@H](COP(=O)(O)OP(=O)(O)OP(=O)(O)O)[C@@H](O)[C@H]2O)c(=O)[nH]1,0.986 ± 0.091,0.89 ± 0.016,1.04 ± 0.064,0.921 ± 0.27,0.958 ± 0.14
CNS(=O)(=O)Cc1ccc2[nH]cc(CCN(C)C)c2c1,1.08 ± 0.099,1.07 ± 0.05,0.9885 ± 0.0078,1.07 ± 0.099,1.07 ± 0.028
C[N+](C)(C)CCO.[Cl-],0.975 ± 0.0071,1.01 ± 0.068,0.929 ± 0.045,1.03 ± 0.021,1.1 ± 0.042
O=C(C=Cc1ccc(O)cc1)c1ccccc1O,0.926 ± 0.089,0.881 ± 0.03,1.02 ± 0.028,1.06 ± 0.035,1.07 ± 0.092
N[C@@H](Cc1ccc(O)c(O)c1)C(=O)O,1.075 ± 0.0071,1.03 ± 0.064,0.99 ± 0.071,1.01 ± 0.04,1.09 ± 0.042
C[C@@H]1O[C@@H](OC[C@H]2O[C@@H](Oc3c(-c4ccc(O)c(O)c4)oc4cc(O)cc(O)c4c3=O)[C@H](O)[C@@H](O)[C@@H]2O)[C@H](O)[C@H](O)[C@H]1O [RUTOSIDE  (rutin)],0.972,0.881 ± 0.16,1.01 ± 0.016,1.03 ± 0.042,0.769 ± 0.53
O=C(Oc1ccccc1C(=O)O)c1ccccc1O,1.02 ± 0.014,0.961 ± 0.054,1.03 ± 0.014,1.06 ± 0.14,1.02 ± 0.18
NCC(=O)CCC(=O)O,1.01 ± 0.021,1.06 ± 0.042,1.01 ± 0.021,1.1 ± 0.071,1.07 ± 0.021
